Experimental data: PubChem BioAssay AID485364 (National Center for Advancing Translational Sciences (NCATS), 2010)
The whole screen tested about 360,000 compounds, of which about 11,000 (3.1%) were called active. About 4% were inconclusive and are not listed. This is one part of a sample in which actives are shown more often than they occur. Calls follow the shape of the dose curve; as a rule, active = well fitted inhibition curve with a large enough effect; inconclusive = small, poorly fitted or top-dose-only effect; inactive = no such curve, though single readings can be large or run the other way.

molecular target: Schistosoma mansoni thioredoxin glutathione reductase (TGR) (UniProt Q962Y6); experiment: qHTS Assay for the Inhibitors of Schistosoma Mansoni Peroxiredoxins; settings: purified TGR, DTNB reduction, TNB absorbance 405 nm; series mostly up to 114 µM; activity change, negative = inhibition: at the top concentration; also: nearly all actives have a fitted effect of over 60% in size
How it was run: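 TGR 20 nM + NADPH 100 uM (dispensed conc.), cpd preinc 15 min RT; start with NADPH (500 uM addition) then DTNB (15 mM addition). Kinetic TNB absorbance, 405 nm filter. Four-parameter Hill fit across titration.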
% is scaled to controls: 0 for no effect and ±100 for the full control effect; potency is read from the fitted curve at half-maximal effect.

Row | SMILES | activity change, negative = inhibition | Potency
1 | CCOc1cccc2c1N[C@@H](c1ccc(C(=O)O)cc1)[C@H]1CC=C[C@@H]21 |  | 7.08 µM (active)
2 | COc1ccc(-c2nc3sc(CCNC(=O)C(C)(C)C)c(C)n3n2)cc1 | -1.4% (inactive) | 
3 | CCOC(=O)C1CCCN(C(=O)Cn2ncc3c(C)n(Cc4ccc(F)cc4)c(C)c3c2=O)C1 (stereo not drawn) | -6.64% (inactive) | 
4 | O=C(CSc1nc2ccccc2c(=O)n1CCCO)NC1CC1 | 4.65% (inactive) | 
5 | COc1cccc(N2C(=O)NC(=O)/C(=C\c3ccc([N+](=O)[O-])s3)C2=O)c1 |  | 8.91 µM (active)
6 | COc1ccc(CNc2nc(-c3ccc(Cl)cc3)nn2S(=O)(=O)c2ccc(C)cc2)cc1 | -0.796% (inactive) | 
7 | Cc1ccc(C(=O)Nc2ccccc2F)cc1S(=O)(=O)N1CCOCC1 | 1.51% (inactive) | 
8 | O=S(=O)(NC1CC1)c1ccc(F)c(F)c1 | 6.35% (inactive) | 
9 | COc1cccc(N2CCN(C3CC(=O)N(c4ccc(Cl)cc4)C3=O)CC2)c1 (stereo not drawn) |  | 39.8 µM (active)
10 | Cc1ccc(-c2nc(CS(=O)CC(=O)NC3CCCC3)c(C)o2)cc1 (stereo not drawn) |  | 22.4 µM (active)
11 | Cc1c(CNCCc2ccccc2)c(C(=O)O)c(C)n1-c1ccccc1 |  | 44.7 µM (active)
12 | Cc1ccc2nc(N3C(=O)C(O)=C(C(=O)c4ccco4)C3c3cccc(O)c3)sc2c1 (stereo not drawn) | -23.4% (inactive) | 
13 | CCOc1ccc(OCC)c(Nc2nc3ccccc3n3nnnc23)c1 | 1.06% (inactive) | 
14 | O=C(CCS(=O)(=O)c1ccc2c(c1)NC(=O)CO2)Nc1cccc(C(F)(F)F)c1 | -1.11% (inactive) | 
15 | CCOc1ccc(-c2cc3c(=O)n(CC(=O)NCc4ccc(OC)cc4)ccn3n2)cc1 | 7.47% (inactive) | 
16 | CCOc1ccc(C(=O)CCN2CCOCC2)cc1 |  | 2.82 µM (active)
17 | CC(=O)N1c2ccccc2CC1C(=O)N1CCN(c2ccc(F)cc2)CC1 (stereo not drawn) | 1.54% (inactive) | 
18 | Cc1cccc(CSc2nc3ccncc3n2CC(=O)N(C)C2CCCCC2)c1 | -3.37% (inactive) | 
19 | CC(=O)Nc1ccc(NC(=O)CSc2nnc3c4cc(Br)ccc4n(C)c3n2)cc1 | 0.416% (inactive) | 
20 | CC1=C(C(=O)N2CCN(c3cccc(C(F)(F)F)c3)CC2)C2(CCCCC2)OC1=O | -12.2% (inactive) | 
21 | O=C(Nc1ccc(CN2CCOCC2)cc1)c1cc(Cl)ccc1Cl | 1.25% (inactive) | 
22 | COc1cc(NC(=O)c2cc3ccc4cccnc4c3[nH]2)cc(OC)c1OC | 12.9% (inactive) | 
23 | O=C(CCS(=O)(=O)c1ccccc1)Nc1nc2c(s1)CCCC2 |  | 50.1 µM (active)
24 | COc1ccc(-c2onc(C)c2C)cc1S(=O)(=O)NCCc1ccccc1 | 3.1% (inactive) | 
25 | O=C(NCc1ccco1)C1CCCN(S(=O)(=O)c2cnc[nH]2)C1 (stereo not drawn) | 0% (inactive) | 

Row | SMILES | activity change, negative = inhibition | Potency
26 | CN(C)S(=O)(=O)c1cccc(NC(=S)N/N=C/C(=O)c2ccccc2)c1 | -1.78% (inactive) | 
27 | COc1ccc(C)cc1NC(=O)CN1c2cccc3cccc(c23)S1(=O)=O | -12.4% (inactive) | 
28 | COc1ccc(-c2cc(C(=O)N(C)CC(=O)Nc3ccccc3Cl)c3ccccc3n2)cc1OC | 3.05% (inactive) | 
29 | CCC(=O)N1N=C(c2ccc(OC)cc2)CC1c1cn(-c2ccccc2)nc1-c1cccs1 (stereo not drawn) | 0.702% (inactive) | 
30 | Cc1ccc(-n2nc(-c3ccco3)cc2C(=O)NCc2cccnc2)cc1 |  | 3.55 µM (active)
31 | CCc1cccc(NC(=O)CN(c2ccc(C)c(C)c2)S(=O)(=O)c2ccsc2C(=O)OC)c1 | 7.42% (inactive) | 
32 | COc1ccc(CCNC2=CC(=O)CC(C)(C)C2)cc1 | 2% (inactive) | 
33 | O=C(CN1C(=O)CCn2nc(-c3ccccc3)cc21)NCc1ccccc1 | 10.6% (inactive) | 
34 | Cc1ccc2oc(=O)c3cnn(CC(=O)N4CCN(c5cccc(Cl)c5)CC4)c3c2c1 | 2.82% (inactive) | 
35 | CCS(=O)(=O)N1CCc2cc(C(=O)N3CCN(c4ccccc4OC)CC3)ccc21 | -8.48% (inactive) | 
36 | COc1cccc(-c2nnc3n(CCc4ccccc4)c(=O)c4ccccc4n23)c1O | -7.84% (inactive) | 
37 | CCOc1cccc(C(=O)Nc2nnc(S(=O)(=O)N(C)c3ccc(C)cc3)s2)c1 | 2.45% (inactive) | 
38 | Cc1cccn2c(=O)c(C(=O)NC(C)c3ccccc3)cnc12 (stereo not drawn) | -2.19% (inactive) | 
39 | CN(C)CC1Oc2ccccc2OC1(O)c1ccccc1 (stereo not drawn) |  | 0.355 µM (active)
40 | COc1ccc(NC(=O)CSc2nnc(-c3nnn(-c4ccc(F)cc4)c3C)o2)cc1 | 0.551% (inactive) | 
41 | Fc1ccc(C(Nc2ccc(Cl)c(C(F)(F)F)c2)c2nnc(-c3ccccc3)o2)cc1 (stereo not drawn) | -1.3% (inactive) | 
42 | COc1cccc(CNc2nccn(-c3ccc(OC)c(OC)c3)c2=O)c1 | 10.1% (inactive) | 
43 | CCc1cc2c(cc(C(=O)OC)n2Cc2nc(-c3ccc(C)cc3)oc2C)s1 | 6.16% (inactive) | 
44 | CC(=O)Nc1ccc(CN2CCN(Cc3ccc(F)c(F)c3)C(CCO)C2)cc1 (stereo not drawn) |  | 20 µM (active)
45 | O=C(OCc1cc(Cl)ccc1OC(F)F)c1cccnc1 | -4.95% (inactive) | 
46 | COC(=O)c1cc2occc2n1Cc1nc(-c2ccc(C)cc2)oc1C | -25.2% (inactive) | 
47 | CCn1c(O)c(N=NC(=O)c2cccc(S(=O)(=O)N3CCCCC3)c2)c2ccccc21 | 3.59% (inactive) | 
48 | O=C(CCCOc1ccccc1)NCc1ccco1 | 8.7% (inactive) | 
49 | Cc1cccc(N2CCN(c3ccc(C(=O)O)cc3NC(=O)c3ccccc3F)CC2C)c1 (stereo not drawn) | -9.71% (inactive) | 
50 | COc1ccc(S(=O)(=O)NCc2cccn2Cc2cccc(C)c2)cc1Cl | -25% (inactive) | 

Row | SMILES | activity change, negative = inhibition | Potency
51 | COc1ccc(C2Sc3ccccc3NC3=C2C(=O)c2ccccc23)c(OC)c1OC (stereo not drawn) | -17.6% (inactive) | 
52 | O=S(=O)(c1ccc(Br)cc1)c1nnn2c1nc(N1CCOCC1)c1sccc12 | 4.43% (inactive) | 
53 | COc1cccc(N2C(=O)C3CCCN3C2c2ccc(F)cc2)c1 (stereo not drawn) | 0.707% (inactive) | 
54 | COC(=O)c1ccc(CN2CCN(CCCc3ccccc3)C(CCO)C2)cc1 (stereo not drawn) | -13.6% (inactive) | 
55 | COC(=O)c1cc(NC(=O)CCc2c(C)nc3c4c(C)cc(C)nc4nn3c2C)cc(C(=O)OC)c1 | -4.76% (inactive) | 
56 | Cc1cccc2sc(N(CCCN(C)C)C(=O)CCS(=O)(=O)c3ccccc3)nc12 |  | 10 µM (active)
57 | COc1ccc(Cl)cc1NC(=O)CSc1nc(-c2cccs2)cc(C(F)(F)F)n1 | -0.774% (inactive) | 
58 | CCOc1ccc(N(CC)C(=O)c2cc3c(=O)oc4ccccc4c3s2)cc1 | -10.1% (inactive) | 
59 | O=C(CSc1nc(-c2ccco2)cc(C(F)(F)F)n1)N1CCc2ccccc2C1 |  | 11.2 µM (active)
60 | COc1cc(Cl)c(NC(=O)CC(C)S(=O)(=O)c2cc3c(cc2C)NC(=O)CO3)c(OC)c1 (stereo not drawn) | -4.41% (inactive) | 
61 | CC(=O)Nc1ccc(S(=O)(=O)N2CCN(c3ccccc3)CC2)cc1 | 14.6% (inactive) | 
62 | COC(=O)c1ccccc1NC(=O)Cc1ccccc1OC | 0.626% (inactive) | 
63 | Cc1ccc(/C=C/C(=O)OCC(=O)NCc2ccc(Cl)cc2)o1 |  | 25.1 µM (active)
64 | COc1cc(Cl)ccc1Nc1ncc(C(=O)N2CCN(c3ccccc3OC)CC2)c2ccccc12 | 8.24% (inactive) | 
65 | Nc1c(N(Cc2ccco2)C(=O)c2cccc(F)c2)c(=O)[nH]c(=O)n1Cc1ccccc1 | -25% (inactive) | 
66 | COc1ccc(S(=O)(=O)c2c(Nc3cccc(Cl)c3)sc(C(=O)c3ccccc3)c2N)cc1 | -2.74% (inactive) | 
67 | NC(=O)C1(N2CCCCC2)CCN(C2CC(=O)N(Cc3ccc(N4CCCC4=O)cc3)C2=O)CC1 (stereo not drawn) |  | 25.1 µM (active)
68 | CC1CCCN(CC(=O)Nc2cc(Cl)ccc2Oc2ccccc2)C1 (stereo not drawn) | 3.98% (inactive) | 
69 | O=[N+]([O-])c1cc(-c2nc(-c3ccccc3)no2)ccc1NCc1ccco1 | 9.25% (inactive) | 
70 | COc1ccc(N2CCN(C(c3cc4ccc(C)cc4[nH]c3=O)c3nnnn3C3CCCC3)CC2)cc1 (stereo not drawn) | -25.8% (inactive) | 
71 | CC(=O)N(C1=C(Cl)C(=O)c2ccccc2C1=O)c1ccc(C(=O)O)cc1 |  | 0.224 µM (active)
72 | CCOC(=O)c1cc2c(=O)n3ccccc3nc2n(CC2CCCO2)c1=NC(=O)c1ccccc1F (stereo not drawn) | -6.92% (inactive) | 
73 | COc1cc(CN(CC2CCCO2)C(=O)c2ccccc2F)cc(OC)c1OC (stereo not drawn) | -7.23% (inactive) | 
74 | CCn1c(O)c2ccc(C(=O)N=NC(=O)c3cccnc3)cc2c1O |  | 100 µM (active)
75 | O=C(CSc1ncc(S(=O)(=O)c2ccc(Br)cc2)c(=O)[nH]1)Nc1ccc2c(c1)OCCO2 | -3.16% (inactive) | 

Row | SMILES | activity change, negative = inhibition | Potency
76 | O=C(c1ccc2c(c1)N(Cc1ccccc1F)C(=O)c1ccccc1S2(=O)=O)N1CCOCC1 | -5.87% (inactive) | 
77 | CCCC(=O)NC(=S)Nc1ccc(CN2CCOCC2)cc1 | 0% (inactive) | 
78 | CCOC(=O)c1sc(NC(=O)CCN2CCOCC2)c(C(=O)OCC)c1C | -3.18% (inactive) | 
79 | O=C(NC1CCCCC1)c1ccc2c(c1)N(Cc1ccc(Cl)cc1)C(=O)c1ccccc1S2=O (stereo not drawn) | -7.13% (inactive) | 
80 | CN(CCOc1ccccc1)C(=O)c1cc(COc2c(F)cccc2F)on1 | -0.798% (inactive) | 
81 | Cc1c(Cl)cccc1NC(=O)NCCCN1CCCC1=O | 0.302% (inactive) | 
82 | Cc1cc(C)cc(NC(=O)CCCc2nc(-c3ccccc3Cl)no2)c1 | 6.16% (inactive) | 
83 | CCOC(=O)N1CCC(NC(=O)c2cnn(-c3cccc(C)c3)c2C2CCN(C(=O)OC(C)(C)C)CC2)CC1 | -12.9% (inactive) | 
84 | CSc1ncccc1C(=O)Nc1ccc(C)cn1 | 3.44% (inactive) | 
85 | O=C(C1CCN(Cc2ccc(Cl)cc2)CC1)N1CCN(Cc2ccc3c(c2)OCO3)CC1 | -1.17% (inactive) | 
86 | CCC(C(=O)Nc1cc(OC)ccc1OC)n1c(=O)c(C(F)(F)F)nc2ccccc21 (stereo not drawn) | 9.99% (inactive) | 
87 | COc1ccc(/C=C(\C#N)c2c[nH]c3ccccc23)cc1 |  | 14.1 µM (active)
88 | O=C(Nc1ccccc1)c1nnsc1S(=O)(=O)c1ccc(Cl)cc1 |  | 0.316 µM (active)
89 | COc1ccc(CNC(=O)CSc2n[nH]c(-c3ccc(F)cc3)n2)cc1 | 2.87% (inactive) | 
90 | COC(=O)c1cc(NC(=O)CCS(=O)(=O)c2cc(Br)cc3c2N(C(=O)C2CC2)CC3)cc(C(=O)OC)c1 | -9.74% (inactive) | 
91 | CC(C)Cn1c(=O)c2ccccc2n2c(CCC(=O)N3CCN(c4cccc(Cl)c4)CC3)nnc12 | 6.71% (inactive) | 
92 | Cc1cccc(CCNC(=O)c2ccc3c(c2)nc2n3CCC(C)C2)c1 (stereo not drawn) | 7.13% (inactive) | 
93 | N#Cc1c(N)n(CCOC(=O)c2ccc(Cl)cc2)c2nc3ccccc3nc12 | 3.75% (inactive) | 
94 | CCn1c2ccc(F)cc2c2nnc(SCCN3CCOCC3)nc21 | 0% (inactive) | 
95 | O=C(CSc1nc(-c2cccc(F)c2)[nH]c1-c1ccccc1)Nc1ccc2c(c1)OCO2 | 3.36% (inactive) | 
96 | COc1ccc(CCNC(=O)c2nn(C)c3c2CSc2ccccc2-3)cc1OC | 5.29% (inactive) | 
97 | CCCOc1ccc(NC(=O)CC2C(=O)N(C)C(=S)N2Cc2ccc3c(c2)OCO3)cc1 (stereo not drawn) | 6.8% (inactive) | 
98 | COc1ccc(C(CCN(Cc2ccc(OC)c(OC)c2)C(=O)CCl)c2ccccc2)cc1 (stereo not drawn) |  | 8.91 µM (active)
